# Source: PubChem BioAssay (NCI)
# About 83,000 compounds went through this panel and 20% of them were active in at least one assay; those are over-represented in the sample as a whole.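 The endpoint reported here, percent growth, reads 100 for growth as untreated, 0 for no net growth and -100 for all cells dead.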 Values without a mark were called inactive. Activity calls are given as the source filed them. How the source made its calls: active means growth percent below 10; inactive means the rest.
# Tested on: HS 578T breast
# Assay: NCI-60 one-dose screen, 48 h (100 = growth as untreated, 0 = no growth, -100 = all killed)
# Conditions: 10 µM
row,SMILES,growth
1,Cc1ccc(/C(N)=N/c2sc(-c3ccccc3)nc2-c2ccccc2)cc1,95%
2,Cc1cccc(NC(=O)CSc2nc3ccc(F)cc3c(=O)n2-c2ccc(Cl)cc2)c1C,25.7%
3,CCCn1c(=O)c2[nH]c(-c3ccc(OCc4nc5ccc(C)cc5[nH]4)cc3)nc2n(CCC)c1=O,-12.4% (active)
4,O=S(=O)(Nc1ncccn1)c1ccc(-n2c(-c3ccccc3)nc(-c3ccccc3)c2-c2ccccc2)cc1,81%
5,Cc1ccc(C(=O)NNC(=O)CSc2nc3ccccc3c(=O)[nH]2)cc1,97.5%
6,COc1cc(OC(F)(F)F)ccc1C(=O)Nc1sc2c(c1C#N)CCC(=O)C2,75.9%
7,COc1ccc(C(=O)Nc2sc3c(c2C#N)CCC(=O)C3)cc1C(F)(F)F,-11.7% (active)
8,COc1ccc(-c2c(N)c(=O)n(C)c3ccccc23)cc1,66.9%
9,COc1ccc2c(c1)N=C(C(=O)O)/C2=C/c1sc(Nc2ccc(O)cc2)nc1O,50.9%
10,CN(C)c1ccc(/C=C/c2nc3ccccc3c(=O)n2CC(=O)Nc2ccc(Cl)cc2)cc1,17.1%
11,COc1ccccc1C(=O)NNC(=O)CSc1nc2c(c(=O)[nH]1)CCCC2,108%
12,CN(C)c1nc(NCCNS(=O)(=O)c2ccc(C(=O)/C=C/c3ccccc3)cc2)nc(Nc2ccc(F)cc2)n1,72.9%
13,CN(CCO)c1oc(-c2ccccc2)nc1[P+](c1ccccc1)(c1ccccc1)c1ccccc1,-11.4% (active)
14,CCOC(=O)C1=C(N)N(c2ccccc2)C2=C(C(=O)CC(C)(C)C2)C1c1ccccc1OC (centres undefined),106%
